Hits are enriched below; roughly 2.3% of the tested compounds scored in any of these assays.
Shn3 inh set2: reduction of Shn3 3'UTR firefly luciferase signal, primary screen, Schnurri-3 inhibitor project, cell-based, Clone20 osteoblasts, set 2. Clone20 osteoblast Shn3 3'UTR firefly luciferase, 24 h. 0.52% of 360,000 active. inhibition, % at 12.5 µM;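 active = mean inhibition of at least 75% with every replicate also reaching 75%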;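 also: 0% = median of neutral control wells and 100% = pilot-screen positive control compound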
Jurkat NFkB inh: inhibitors of induced NF-kB luciferase reporter, primary screen, TCR NF-kB activation inhibitor project, cell-based, luminescence, uHTS | Jurkat, PMA/ionomycin-induced NF-kB luciferase reporter | inhibition, % at 4 µM | 0.53% of 330,000 active | AID 435003, 2010; in the data active = inhibition above about 50%
697 NFkB inh: inhibitors of PMA/ionomycin-induced NF-kB reporter, 697 cells, primary screen, B-cell NF-kB inhibitor project, cell-based, luminescence, uHTS; 697 B-cell NF-kB luciferase reporter, 16 h; inhibition, % at 4 µM; 0.33% of 330,000 active; AID 435022, 2010; in the data active = inhibition above about 35%
Gli-Sufu antag: Gli-Sufu pathway antagonists, primary screen, luciferase luminescence, Sufu-KO-LIGHT cells, uHTS | AID 588413, 2011 | 0.74% of 340,000 active | Sufu-KO-LIGHT fibroblasts, Gli luciferase reporter luminescence | inhibition, % at 5 µM;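 active = inhibition above about 55%, limit read from the data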;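 also: 0% = DMSO-treated cells and 100% = wells with medium but no cells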
TRPM1 prom inh: inhibitors of MITF-dependent TRPM1 promoter reporter, primary screen, cell-based, SK-MEL-5, single point, luciferase; SK-MEL-5 TRPM1 promoter luciferase, 24 h; inhibition, % at 12.5 µM; 0.83% of 330,000 active; AID 488899, 2010;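 active = mean inhibition across replicates of 60% or more, whatever share of single replicates reaches that level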
LMP1 NFkB inh: EBV LMP1-driven NF-kappaB luciferase reporter inhibitors, primary screen, cell-based, luminescence, single point; LMP1-induced NF-kappaB luciferase reporter cells; inhibition, % at 12.5 µM; AID 504558, 2011; 0.69% of 350,000 active; in the data active = inhibition above about 41%;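 also: 0% = neutral control wells and 100% = reference inhibitor control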
The depositor's hits bear a star; x = no result given; ! = not active in a repeat.

SMILES	Shn3 inh set2	Jurkat NFkB inh	697 NFkB inh	Gli-Sufu antag	TRPM1 prom inh	LMP1 NFkB inh
COc1ccc(NC(=O)Cn2nnc(C(=O)NCc3ccccc3)c2N)c(OC)c1	4	10	-1	-8	-3	64*
CCn1c(SCC(=O)Nc2ccc3c(c2)n(C)c(=O)n3C)nnc1-c1ccncc1	10	5	-3	0	-6	-11
O=C(CN(Cc1cccs1)C(=O)CNS(=O)(=O)c1ccccc1)NCc1ccco1	-7	x	x	-5	10	90*
O=C(CSc1nc2ncc(Cl)cc2[nH]1)N1CCOCC1	86*	-7	4	-2	-4	-4
O=C(O)CSc1cc(NS(=O)(=O)c2cccc([N+](=O)[O-])c2)c2ccccc2c1O	57	x	x	24	76*	27
COC(=O)c1sc(N)c(C(=O)OC)c1CSc1nnc(-c2ccccc2Cl)n1C	4	13	28	3	-1	5
Cc1ccnc(NC(=O)c2cccc(NC(=O)c3ccc(Cl)c(Cl)c3)c2)c1	-10	x	x	-16	-6	86*
CCc1ccc(NC(=O)C2=CC(c3ccc(OC)c(OC)c3)=NS(=O)(=O)N2C)cc1	23	15	-13	-20	31	10
CCc1cccc(CC)c1NC(=O)C1CSC2(C)CCC(=O)N12 (configuration not stated)	-1	13	15	-10	-9	-5
CCCC(=Nc1ccccc1OC)C1=C(O)CC(c2ccccc2)CC1=O (configuration not stated)	17	14	7	-18	-2	-2
CC(C(Sc1ccccc1N)c1ccccc1)[N+](=O)[O-] (configuration not stated)	63	-13	-9	10	71*	5
Cc1ccc(S(=O)(=O)CCC(=O)OCC(=O)Nc2cc(S(=O)(=O)N3CCOCC3)ccc2C)cc1	88*	9	13	-3	-10	4
COc1ccccc1C(CCNCc1ccccc1)c1ccc(OC(C)C)cc1 (configuration not stated)	43	16	-23	32	12	-5
CCOC(=O)c1c(C)[nH]c(C)c1C(=O)COC(=O)/C=C/c1ccccc1[N+](=O)[O-]	22	0	-1	-4	15	7
Cc1cccc(CNc2ncnc3ccc(-c4ccoc4)cc23)c1	-6	0	-53	-7	1	75*
CCn1c(SCC(=O)N2CCOCC2)nc2ccccc21	0	-9	-1	4	-3	3
CC(=O)Nc1cccc(-c2ccnc3c2CC(C)(C(=O)NCCN(C)C)O3)c1 (configuration not stated)	0	x	x	x	x	x
COc1cc2ncnc(N[C@H](C)c3ccccc3)c2cc1OC	90*	10	-1	13	22	3
Cc1ccc(NS(=O)(=O)c2ccc(NC(=O)C(C)Sc3ccc(Cl)cc3)cc2)c(C)c1 (configuration not stated)	37	-7	10	13	11	60*
CCn1nc(C)cc1-c1nnc(SCC(=O)Nc2ccccc2)n1CCCOC	7	-13	8	4	2	2
CCN(Cc1ccc(OC)c(F)c1)C(=O)CCl	15	21	25	-24	75*	-14
CC(=O)c1cccc(NC(=O)N2CCCC2C(=O)NCc2ccc(F)cc2)c1 (configuration not stated)	-11	-16	0	24	-3	-7
CC(C)c1ccc(OCc2cccc(C(=O)N/N=C/c3cccnc3)c2)cc1	20	x	x	-148	2	63*
CCOc1ccc(S(=O)(=O)NCCC(=O)NCC(c2ccco2)N2CCCCC2)cc1 (configuration not stated)	-6	-16	28	-2	8	-1
Cc1nc(SCC(=O)c2cccc([N+](=O)[O-])c2)n[nH]1	9	-6	-4	0	5	55*
SMILES	Shn3 inh set2	Jurkat NFkB inh	697 NFkB inh	Gli-Sufu antag	TRPM1 prom inh	LMP1 NFkB inh
CC(C)NC(=O)CN1C(=O)c2ccccc2S1(=O)=O	-26	-38	-20	5	-5	8
Cc1c(C(C)C)c(=O)n(-c2ccc(S(=O)(=O)N3CCOCC3)cc2)n1C	-5	4	-2	4	11	0
N#C/C(=C(/O)c1ccc([N+](=O)[O-])o1)c1nc2ccccc2[nH]1	11	0	-24	7	87*	-3
CCCN1C(=O)c2ccc(C(=O)NC3=NCCS3)cc2C1=O	-21	3	0	7	-2	-5
C=C1C(=O)c2sccc2C(c2ccc(OC)c(OC)c2)C1COC(C)=O (configuration not stated)	99*	x	x	44	98*	79*
CCCC(c1nnnn1Cc1ccc(OC)cc1)N1CCN(c2ccccc2)CC1 (configuration not stated)	89*	x	x	-1	-4	3
O=C(CN(c1ccc(Cl)cc1)S(=O)(=O)c1ccc(Cl)c([N+](=O)[O-])c1)NCCc1ccc(F)cc1	15	7	21	19	70*	-13
COc1ccc(CCNS(=O)(=O)c2csc(C(N)=O)c2)cc1OC	-12	11	4	-9	7	-3
CN1CCN(c2ccccc2NC(=O)c2ccc([N+](=O)[O-])o2)CC1	14	22	-5	-7	79*	-7
Cc1ccc(C(=O)N/C(=C\c2ccc(-c3ccccc3[N+](=O)[O-])o2)C(=O)NCCN(C)C)cc1	-17	-16	-1	22	77*	-2
COc1ccc(C(=O)/C=C/C(=O)N(CC(=O)NC2CCCCC2)CC2CCCO2)c(O)c1 (configuration not stated)	-8	13	-1	1	98*	29
Cc1ccc(C(=O)N/C(=C\c2ccc(-c3ccccc3[N+](=O)[O-])o2)C(=O)NCCCN(C)C)cc1	12	8	11	16	70*	7
COc1cccc(C(NC(C)=O)c2ccc3cccnc3c2O)c1 (configuration not stated)	83	46	-21	69*	84*	50*
CC(C)(C)OC(=O)[C@H](Cc1ccccc1)NC(=O)c1[nH]cnc1C(=O)Nc1ccccc1F	20	x	x	x	x	-3
Cc1ccc(S(=O)(=O)N(C)c2ccc(C(=O)NCC(c3ccco3)N(C)C)cc2)cc1 (configuration not stated)	18	-14	-12	12	4	1
CCC(C)[C@@H](NC(=O)OC(C)(C)C)c1nnc(S(=O)(=O)Cc2cccc(C)c2)o1 (some centres not stated)	98*	x	x	-1	71*	1
CC(C)Oc1cccc(-c2cc(C(=O)N3CCN(c4ncccn4)CC3)c3ccccc3n2)c1	-30	-17	-11	x	-52	6
CCCCCCC(=O)N(O)C1CC(=O)N(Cc2ccccc2)C1=O (configuration not stated)	-23	-18	29	-1	5	52*
C/C(=N\NC(=O)c1nnn(-c2nonc2N)c1C(C)C)c1ccncc1	20	3	3	4	0	14
CSc1nc(C)cc(C)c1C#N	1	12	12	1	-20	94*

Source: PubChem BioAssay
